Calls of active or inactive are those of the source. Unless noted, no rule for the calls is given here.
Experiments:
[1] = compound effects on lung adenocarcinoma cell viability – A549, calcein-AM fluorescence, 48 h, basal, profiling panel (AID 1162); details: higher = more signal; also: test concentration not given here
[2] = compound effects on differentiated 3T3-L1 adipocyte viability – cell-based, 3T3-L1 adipocytes, calcein-AM fluorescence, 48 h, basal, profiling panel (AID 1163); details: 3T3-L1 adipocytes viability, higher = more signal; also: test concentration not given here
[3] = compound effects on hepatocellular carcinoma cell viability – HepG2, calcein-AM fluorescence, 48 h, basal, profiling panel (AID 1164); details: higher = more signal; also: test concentration not given here
[4] = compound effects on multiple myeloma cell viability – MM1S, calcein-AM fluorescence, 48 h, basal, profiling panel (AID 1165); details: higher = more signal;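 also: viability of MM1S multiple myeloma cells under basal unstimulated conditions; test concentration not given here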
[5] = calcein-AM signal in unstimulated myeloma cells – cell-based, calcein-AM fluorescence, 48 h, PK04 Diversity Set, profiling panel (AID 1166); details: RPMI8226 myeloma viability, higher = more signal;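 also: cells grown under basal conditions without added stimulus; test concentration not given here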
[6] = JC-1 mitochondrial signal, unstimulated HepG2 cells – cell-based, JC-1 fluorescence, 24 h, 100 nL compound, profiling panel (AID 1167); details: HepG2 mitochondrial potential, higher = more signal; also: test concentration not given here
[7] = JC-1 mitochondrial signal, unstimulated adipocytes – cell-based, JC-1 fluorescence, 3T3-L1 adipocytes, 24 h, 100 nL compound, profiling panel (AID 1168); details: JC-1 mitochondrial fluorescence, higher = more signal, called active from +8 up or from −8 down; also: test concentration not given here
[8] = JC-1 mitochondrial signal, unstimulated myeloma cells – cell-based, JC-1 fluorescence, RPMI8226, 24 h, 100 nL compound, profiling panel (AID 1169); details: JC-1 mitochondrial potential fluorescence, higher = more signal; also: test concentration not given here
[9] = JC-1 mitochondrial signal, unstimulated MM1S myeloma – cell-based, JC-1 fluorescence, 24 h, 100 nL compound, profiling panel (AID 1170); details: MM1S mitochondrial potential, higher = more signal; also: test concentration not given here
[10] = resazurin metabolic signal in A549 cells – cell-based, resazurin fluorescence, 24 h, PK04 Diversity Set, profiling panel (AID 1171); details: A549 viability, higher = more signal, called active from +8 up or from −8 down; also: test concentration not given here
[11] = resazurin metabolic signal in HepG2 cells – cell-based, resazurin fluorescence, 24 h, PK04 Diversity Set, profiling panel (AID 1172); details: HepG2 viability, higher = more signal; also: test concentration not given here
[12] = budding yeast growth changes without added modifier – OD600, strain BY4716, 24 h, basal condition, primary screen (AID 1173); details: S. cerevisiae BY4716 growth, OD600, 24 h; higher = more signal, called active from +8 up or from −8 down
[13] = viability profiling in MM1S myeloma cells – cell-based, resazurin fluorescence, basal, 24 h, PK04 Diversity Set, profiling panel (AID 1174); details: higher = more signal, called active from +8 up or from −8 down; also: test concentration not given here
[14] = molecular target: Dihydroorotate dehydrogenase (quinone), mitochondrial (Plasmodium falciparum (isolate 3D7)) (UniProt Q08210); experiment: inhibition of P. falciparum DHODH – biochemical, C-terminal His tag, absorbance 600 nm, primary screen (AID 1175); details: PfDHODH enzyme, DCIP absorbance 600 nm; higher = more signal, called active from +8 up or from −8 down;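 also: recombinant parasite enzyme with a five histidine tag at its C terminus; test concentration not given here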
[15] = inhibition of PAO1 biofilm formation – strain PAO1, LB-PBS medium, absorbance 600 nm, primary screen (AID 1176); also: test concentration not given here; details: P. aeruginosa PAO1 growth/biofilm, A600, 12 h; higher = more signal
[16] = growth modulation of vineyard yeast isolate – strain RM11-1a, OD600, basal, 24 h, primary screen (AID 1177);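 also: cultures grown under basal conditions with no added stressor; test concentration not given here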; details: S. cerevisiae RM11-1a growth, OD600, 24 h; higher = more signal, called active from +8 up or from −8 down
[17] = growth of efflux-deficient E. coli DRC39 – strain DRC39, OD650, 24 h, E. coli filamentation inducers, primary screen (AID 1178);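 also: growth measured as culture turbidity by optical density at 650 nm; test concentration not given here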; details: E. coli DRC39 acrAB, higher = more signal, called active from +8 up or from −8 down
[18] = growth of efflux-deficient E. coli DRC39 – strain DRC39, OD650, 48 h, E. coli filamentation inducers, primary screen (AID 1179);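 also: screen aims at cell division blockers that make cells filament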; details: E. coli DRC39 delta-acrAB growth, higher = more signal, called active from +8 up or from −8 down
[19] = viability profiling in RPMI8226 myeloma cells – cell-based, resazurin fluorescence, basal, 24 h, PK04 Diversity Set, profiling panel (AID 1180); details: higher = more signal;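 also: RPMI8826 multiple myeloma cell line at 5000 cells per well; test concentration not given here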
[20] = molecular target: E3 ubiquitin-protein ligase XIAP (Homo sapiens) (UniProt P98170); experiment: small molecules binding XIAP protein – biophysical, small-molecule microarray, fluorescence 635 nm, primary screen (AID 1181); details: higher = more signal;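 also: score merges 667 nm emission and signal to noise over triplicate slides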
Sequence of E3 ubiquitin-protein ligase XIAP (Homo sapiens) (P98170 whole entry, looked up): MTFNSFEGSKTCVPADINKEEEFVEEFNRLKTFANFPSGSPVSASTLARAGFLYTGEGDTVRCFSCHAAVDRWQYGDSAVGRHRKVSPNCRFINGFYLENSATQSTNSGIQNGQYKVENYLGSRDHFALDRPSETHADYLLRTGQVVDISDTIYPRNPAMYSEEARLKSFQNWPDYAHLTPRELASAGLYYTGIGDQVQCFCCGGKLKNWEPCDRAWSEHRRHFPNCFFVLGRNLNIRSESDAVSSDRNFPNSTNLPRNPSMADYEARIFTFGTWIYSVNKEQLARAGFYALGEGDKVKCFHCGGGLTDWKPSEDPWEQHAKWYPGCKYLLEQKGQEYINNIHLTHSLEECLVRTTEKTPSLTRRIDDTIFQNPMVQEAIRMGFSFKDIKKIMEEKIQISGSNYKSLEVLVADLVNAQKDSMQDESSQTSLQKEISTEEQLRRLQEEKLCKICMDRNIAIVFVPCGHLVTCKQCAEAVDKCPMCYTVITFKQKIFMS

Sequence of Dihydroorotate dehydrogenase (quinone), mitochondrial (Plasmodium falciparum (isolate 3D7)) (Q08210 whole entry, looked up): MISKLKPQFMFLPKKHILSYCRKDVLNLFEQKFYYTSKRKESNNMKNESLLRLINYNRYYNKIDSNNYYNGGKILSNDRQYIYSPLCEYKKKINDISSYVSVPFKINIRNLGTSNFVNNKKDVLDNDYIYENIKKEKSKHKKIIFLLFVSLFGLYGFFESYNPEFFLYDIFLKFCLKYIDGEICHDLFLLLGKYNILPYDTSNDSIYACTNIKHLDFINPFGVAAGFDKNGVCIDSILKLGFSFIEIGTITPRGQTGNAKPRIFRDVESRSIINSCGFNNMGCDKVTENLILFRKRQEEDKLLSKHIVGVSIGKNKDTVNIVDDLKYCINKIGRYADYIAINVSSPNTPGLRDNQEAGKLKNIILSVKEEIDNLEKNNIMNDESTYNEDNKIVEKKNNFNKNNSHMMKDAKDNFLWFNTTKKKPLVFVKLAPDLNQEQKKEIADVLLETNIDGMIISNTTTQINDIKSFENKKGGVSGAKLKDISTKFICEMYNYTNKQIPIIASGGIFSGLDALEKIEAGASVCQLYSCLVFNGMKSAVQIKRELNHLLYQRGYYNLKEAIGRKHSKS

| SMILES | z-score [1] | z-score [2] | z-score [3] | z-score [4] | z-score [5] | z-score [6] | z-score [7] | z-score [8] | z-score [9] | z-score [10] | z-score [11] | z-score [12] | z-score [13] | composite z-score [14] | z-score [15] | z-score [16] | z-score [17] | z-score [18] | z-score [19] | composite z-score [20] |
| --- | --- | --- | --- | --- | --- | --- | --- | --- | --- | --- | --- | --- | --- | --- | --- | --- | --- | --- | --- | --- |
| CCOC(=O)NN=C1C[C@@H](O)[C@@H](O)[C@@H]2[C@@H]3C(=O)N(c4ccc(F)cc4F)C(=O)[C@@H]3CC[C@@H]12 | 0.187 | -0.384 | -1.12 | 0.218 | 0.617 | 0.333 | 0.076 (inactive) | 0.285 | -0.326 | 0.485 (inactive) | 1.06 | 0.559 (inactive) | 0.514 (inactive) | -0.0225 (inactive) | 0.118 (inactive) | 0.916 (inactive) | 0.239 (inactive) | -0.559 (inactive) | 0.562 | -0.0663 |
| COC(=O)[C@@H]1CC[C@H](C)[C@@H](c2ccc(C)cc2)N1C(=O)c1ccc(C=NO[C@H](C)c2cn([C@@H]3COC[C@H]3O)nn2)cc1 | 0.278 | -1.16 | -0.482 | 0.673 | -0.486 | -1.12 | -0.579 (inactive) | -0.916 | -0.985 | 0.339 (inactive) | -0.324 | -0.225 (inactive) | -0.943 (inactive) | 0.0465 (inactive) | 0.289 (inactive) | 1.17 (inactive) | 0.879 (inactive) | 0.246 (inactive) | -0.798 | 0.199 |
| COC(=O)CC=C[C@@H](C)[C@@H](C=NO[C@H](C)c1cn([C@H](CO)Cc2ccccc2)nn1)OC | -0.0647 | 0.304 | -0.458 | 0.209 | 0.0397 | -0.741 | -1.24 (inactive) | 0.923 | 1.74 | 0.556 (inactive) | 0.167 | -0.285 (inactive) | -0.242 (inactive) | -0.184 (inactive) | 0.368 (inactive) | -0.212 (inactive) | 0.0343 (inactive) | -0.265 (inactive) | 0.261 | -0.142 |
| COC(=O)[C@H](C)NC(=O)CCC1CC(OC(=O)NCc2ccc3c(c2)OCO3)CC2(CCCC(COC(=O)NCC3CCCCC3)O2)O1 (stereo not given in full) | -0.374 | -0.335 | -0.653 | -3.22 | -0.103 | -0.283 | -0.183 (inactive) | 0.34 | -0.0549 | 0.619 (inactive) | 0.635 | 0.415 (inactive) | 0.138 (inactive) | 0.981 (inactive) | -0.388 (inactive) | 1.13 (inactive) | 0.49 (inactive) | 0.139 (inactive) | -0.119 | 0.104 |
| O=C(NN=C1C[C@@H](O)[C@@H](O)[C@@H]2[C@@H]3C(=O)N(C4CCCCC4)C(=O)[C@@H]3CC[C@H]12)OCc1ccccc1 | 0.215 | 0.0766 | -0.822 | -0.816 | -0.284 | -1.14 | -0.458 (inactive) | 0.219 | 0.703 | -0.401 (inactive) | -0.383 | 0.112 (inactive) | -0.531 (inactive) | -0.135 (inactive) | 0.307 (inactive) | -0.182 (inactive) | 0.061 (inactive) | -0.0133 (inactive) | -0.901 | 0.0942 |
| CC(C)[C@@H](OCc1ccccc1)[C@H](C)C=NOC[C@@H](O)COCc1ccco1 | -0.695 | 0.0863 | -0.893 | -1.05 | -1.09 | -1.83 | -1.25 (inactive) | -0.298 | -0.368 | -0.185 (inactive) | -0.314 | -11.9 (active) | -0.911 (inactive) | -0.585 (inactive) | 0.429 (inactive) | -1.12 (inactive) | 0.7 (inactive) | 0.43 (inactive) | -0.885 | -0.0172 |
| CCCCC#C[C@@H]1C=C[C@H](OC(C)=O)[C@@H](COC(C)=O)O1 | -0.0464 | -0.515 | -1.14 | -3.37 | -3.02 | -1.24 | 0.378 (inactive) | -0.746 | -2.22 | 0.451 (inactive) | 0.693 | -1.44 (inactive) | -3.24 (inactive) | -0.216 (inactive) | 0.909 (inactive) | -0.667 (inactive) | -0.233 (inactive) | -0.248 (inactive) | -1.82 | 0.474 |
| CCOC(=O)[C@H](CC(C)C)NC(=O)CCC1CC(OC(=O)NCc2cccc3ccccc23)CC2(CCCC(COC(=O)NCc3cccc(C(F)(F)F)c3)O2)O1 (stereo not given in full) | -0.442 | -0.302 | 0.8 | 0.484 | 0.38 | 0.936 | 0.346 (inactive) | 0.0118 | -0.851 | -0.75 (inactive) | -0.189 | -0.31 (inactive) | 0.0223 (inactive) | -0.161 (inactive) | 0.687 (inactive) | 0.388 (inactive) | 0.939 (inactive) | 1.08 (inactive) | 0.639 | -0.206 |
| CCOC(=O)NN=C1C[C@@H](O)[C@@H](O)[C@@H]2[C@@H]3C(=O)N(C(C)(C)C)C(=O)[C@@H]3CC[C@H]12 | 0.338 | -0.666 | 1.34 | 0.469 | 0.541 | 0.361 | 0.314 (inactive) | -0.252 | -1.59 | -0.974 (inactive) | -1.46 | -0.962 (inactive) | -0.4 (inactive) | -0.397 (inactive) | 0.434 (inactive) | 0.179 (inactive) | 0.408 (inactive) | 0.72 (inactive) | -0.226 | -0.246 |

From PubChem BioAssay
